Assay results published in PubChem BioAssay.
Inconclusive results are not listed. Activity calls are given as the source filed them. Unless noted, the rule behind the calls is not given here.

Tests used:
[1] = hit retest on RPL19A-GFP reporter strain – cell-based, S. cerevisiae, flow cytometry, cherry picks, mother/daughter gates, confirmation (AID 2270;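 active = GFP response below 50% of the DMSO control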); conditions: 3 h, at 10 µM, stronger effect = lower value, 100 = same GFP as DMSO wells
[2] = yeast TOR pathway reporter LAP4-GFP change – cell-based, cherry picks, flow cytometry, mother/daughter gates, confirmation (AID 2271;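 active = GFP response above 150% of the DMSO control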;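 note: ratio of sample to DMSO plate mean so 100% equals DMSO level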); conditions: S. cerevisiae LAP4-GFP strain, 3 h, at 10 µM, stronger effect = higher value
[3] = TOR pathway CIT2 reporter hit retest – S. cerevisiae, GFP fusion, cherry picks, mother/daughter gates, confirmation (AID 2274;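 active = GFP response above 150% of the DMSO level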); conditions: S. cerevisiae CIT2-GFP strain, flow cytometry, 3 h, at 10 µM, stronger effect = higher value
[4] = rapamycin-like changes in RPL19A-GFP expression – cell-based, S. cerevisiae, multiplex flow cytometry, primary screen (AID 1862; in the data active = percent of DMSO control GFP below about 86%;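 note: lower values mimic rapamycin by blocking the RPL19A rise seen in DMSO cells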); conditions: S. cerevisiae RPL19A-GFP strain, flow cytometry fluorescence, 3 h; at 10 µM; stronger effect = lower value
[5] = TOR pathway GLN3 branch reporter MEP2-GFP changes – S. cerevisiae, multiplex flow cytometry, primary screen (AID 1867;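 active = GFP response, as percent of the DMSO control, above the screen-wide mean plus 3 SD, about 139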;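 note: median GFP channel fluorescence of barcode-gated MEP2-GFP cells measured by flow cytometry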); conditions: S. cerevisiae MEP2-GFP strain, 3 h, at 10 µM, stronger effect = higher value
[6] = TOR pathway RTG branch CIT2 reporter changes – S. cerevisiae, GFP fusion, multiplex flow cytometry, primary screen (AID 1870;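 active = percent response above a set limit, the screen-wide mean plus 3 SD, cut at about 130% in these data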;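 note: barcoded CIT2-GFP strain pooled with four other GFP strains with rapamycin as positive control; median GFP fluorescence per well over plate mean of DMSO wells so 100% = DMSO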); conditions: S. cerevisiae CIT2-GFP expression, 3 h, at 10 µM, stronger effect = higher value
[7] = TOR pathway LAP4-GFP level changes – S. cerevisiae, multiplex flow cytometry, primary screen (AID 1873;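 active = GFP signal, as percent of the solvent control, above the screen mean plus 3 SD, about 149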); conditions: S. cerevisiae LAP4-GFP expression, 3 h, at 10 µM, stronger effect = higher value
[8] = reduced mouse 2C T cell binding to pMHC/ICAM-1 vesicles – MLPCN validation set, flow cytometry, LFA-1/ICAM-1 modulator project, pilot screen (AID 2523;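 active = response below a set limit, under 55% cells CD8-positive and vesicle-bound, and CD8 cells' 90th-percentile brightness under 279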;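 for vesicle binding response: mean PE anti-B7-1 fluorescence of CD8+ cells relative to row control; 100% = QL9-loaded vesicles with DMSO vehicle in the same plate row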); conditions: 2C mouse CD8+ T cells, at 7 µM, stronger effect = lower value; double positive events: measured here: CD8+/vesicle+ event percentage
[9] = target: Integrin beta-1 (Homo sapiens) + Integrin alpha-4 (Homo sapiens) (UniProt P13612+P05556); experiment: alpha4beta1 integrin LIBS antibody binding reduction – U937 cells, HUTS-21 mAb, flow cytometry, validation set, VLA-4 allosteric modulator project, pilot screen (AID 2674;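 active = inhibition above 50%, about 3 SD of the validation set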;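 note: antibody binding induced by the VLA-4 ligand LDV present at three times its Kd; 0% = LDV ligand with antibody and no compound and 100% = antibody without LDV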); conditions: HUTS-21 LIBS mAb binding, at 6.7 µM, stronger effect = higher value
Chain of Integrin beta-1 (Homo sapiens) + Integrin alpha-4 (Homo sapiens) (P05556 whole entry, looked up): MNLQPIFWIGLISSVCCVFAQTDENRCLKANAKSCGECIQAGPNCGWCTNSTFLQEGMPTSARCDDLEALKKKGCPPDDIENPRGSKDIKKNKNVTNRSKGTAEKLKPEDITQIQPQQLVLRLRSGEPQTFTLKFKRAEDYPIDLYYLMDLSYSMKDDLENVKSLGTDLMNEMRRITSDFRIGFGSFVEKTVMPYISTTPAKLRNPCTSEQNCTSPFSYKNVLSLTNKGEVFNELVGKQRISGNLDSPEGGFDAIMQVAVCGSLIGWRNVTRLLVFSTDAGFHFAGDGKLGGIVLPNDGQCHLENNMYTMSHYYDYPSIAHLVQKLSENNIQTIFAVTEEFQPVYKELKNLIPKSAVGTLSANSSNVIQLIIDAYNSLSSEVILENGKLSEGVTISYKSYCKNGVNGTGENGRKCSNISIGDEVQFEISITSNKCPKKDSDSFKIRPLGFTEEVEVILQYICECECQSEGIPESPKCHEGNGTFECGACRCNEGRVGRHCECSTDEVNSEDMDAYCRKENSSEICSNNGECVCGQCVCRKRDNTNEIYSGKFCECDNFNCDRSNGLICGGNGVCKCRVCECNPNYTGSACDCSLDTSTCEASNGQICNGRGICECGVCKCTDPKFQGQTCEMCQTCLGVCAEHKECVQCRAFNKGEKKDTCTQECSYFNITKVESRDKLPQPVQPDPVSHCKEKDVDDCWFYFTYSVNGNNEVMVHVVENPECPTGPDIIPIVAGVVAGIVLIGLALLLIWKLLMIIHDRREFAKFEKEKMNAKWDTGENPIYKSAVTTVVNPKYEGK
Chain of Integrin beta-1 (Homo sapiens) + Integrin alpha-4 (Homo sapiens) (P13612 whole entry, looked up): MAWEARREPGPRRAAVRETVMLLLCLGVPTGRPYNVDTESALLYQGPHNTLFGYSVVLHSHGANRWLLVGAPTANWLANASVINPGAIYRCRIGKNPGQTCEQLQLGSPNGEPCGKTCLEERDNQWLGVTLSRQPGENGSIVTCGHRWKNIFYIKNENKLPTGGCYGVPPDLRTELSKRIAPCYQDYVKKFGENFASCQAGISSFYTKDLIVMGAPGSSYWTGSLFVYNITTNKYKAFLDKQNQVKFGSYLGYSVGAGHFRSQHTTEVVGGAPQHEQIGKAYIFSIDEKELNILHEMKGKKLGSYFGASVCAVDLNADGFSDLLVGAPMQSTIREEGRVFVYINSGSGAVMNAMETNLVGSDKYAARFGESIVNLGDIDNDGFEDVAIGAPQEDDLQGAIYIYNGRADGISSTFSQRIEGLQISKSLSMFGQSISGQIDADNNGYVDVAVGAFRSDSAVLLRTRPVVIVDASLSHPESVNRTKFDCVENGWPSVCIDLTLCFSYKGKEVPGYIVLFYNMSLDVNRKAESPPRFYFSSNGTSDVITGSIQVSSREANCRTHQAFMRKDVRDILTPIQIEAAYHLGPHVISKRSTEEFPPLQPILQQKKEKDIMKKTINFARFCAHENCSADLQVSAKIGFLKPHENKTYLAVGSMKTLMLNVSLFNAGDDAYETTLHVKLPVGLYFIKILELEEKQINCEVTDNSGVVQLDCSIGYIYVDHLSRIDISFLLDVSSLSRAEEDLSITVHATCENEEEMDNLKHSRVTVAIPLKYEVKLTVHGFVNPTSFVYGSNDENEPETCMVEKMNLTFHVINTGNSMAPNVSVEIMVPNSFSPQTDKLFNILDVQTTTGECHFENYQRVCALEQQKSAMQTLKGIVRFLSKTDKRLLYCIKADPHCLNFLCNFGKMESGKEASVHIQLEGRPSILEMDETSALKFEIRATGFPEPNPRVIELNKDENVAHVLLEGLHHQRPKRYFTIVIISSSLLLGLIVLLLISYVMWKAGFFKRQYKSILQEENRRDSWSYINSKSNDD

[10] = calorie-restriction mimetic ROS inhibitors, yeast – validation compound set, pilot screen (AID 2706;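 active = superoxide response below 65% of plate, a cut near 3 SD across the whole screen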;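 note: yeast exposed to compound for one week at 30 degrees C before staining; 100% = mean of all compound wells on the same plate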); conditions: S. cerevisiae aging, superoxide DHE fluorescence; at 10 µM; stronger effect = lower value
[11] = target: Beta-adrenergic receptor kinase 1 (Homo sapiens) (UniProt P25098); experiment: GRK2 binders displacing RNA aptamer, biochemical, validation, human GRK2, bead flow cytometry (AID 488806;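 active = aptamer binding inhibition above 30%, about 3 SD of noise from non-fluorescent compounds; inactive = inhibition at or below 30%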); conditions: bead-bound GRK2, FAM-aptamer displacement, at 10 µM, stronger effect = higher value
[12] = target: AP-2 complex subunit beta (Homo sapiens) (UniProt P63010); experiment: beta-arrestin/AP2 interaction blockers – biochemical, validation set, GST-AP2 beads, flow cytometry, pilot screen (AID 504541;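 active = inhibition above 54%, about 3 SD of non-fluorescent compounds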;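 note: AP2 carries R879A mutation and is captured from E. coli lysate; bead-bound FITC arrestin peptide fluorescence measuring arrestin peptide binding to AP2; 0% = DMSO wells and 100% = excess unlabeled arrestin peptide control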); conditions: FITC arrestin peptide, at 10 µM, stronger effect = higher value
Chain of AP-2 complex subunit beta (Homo sapiens) (P63010 whole entry, looked up, one chain of several): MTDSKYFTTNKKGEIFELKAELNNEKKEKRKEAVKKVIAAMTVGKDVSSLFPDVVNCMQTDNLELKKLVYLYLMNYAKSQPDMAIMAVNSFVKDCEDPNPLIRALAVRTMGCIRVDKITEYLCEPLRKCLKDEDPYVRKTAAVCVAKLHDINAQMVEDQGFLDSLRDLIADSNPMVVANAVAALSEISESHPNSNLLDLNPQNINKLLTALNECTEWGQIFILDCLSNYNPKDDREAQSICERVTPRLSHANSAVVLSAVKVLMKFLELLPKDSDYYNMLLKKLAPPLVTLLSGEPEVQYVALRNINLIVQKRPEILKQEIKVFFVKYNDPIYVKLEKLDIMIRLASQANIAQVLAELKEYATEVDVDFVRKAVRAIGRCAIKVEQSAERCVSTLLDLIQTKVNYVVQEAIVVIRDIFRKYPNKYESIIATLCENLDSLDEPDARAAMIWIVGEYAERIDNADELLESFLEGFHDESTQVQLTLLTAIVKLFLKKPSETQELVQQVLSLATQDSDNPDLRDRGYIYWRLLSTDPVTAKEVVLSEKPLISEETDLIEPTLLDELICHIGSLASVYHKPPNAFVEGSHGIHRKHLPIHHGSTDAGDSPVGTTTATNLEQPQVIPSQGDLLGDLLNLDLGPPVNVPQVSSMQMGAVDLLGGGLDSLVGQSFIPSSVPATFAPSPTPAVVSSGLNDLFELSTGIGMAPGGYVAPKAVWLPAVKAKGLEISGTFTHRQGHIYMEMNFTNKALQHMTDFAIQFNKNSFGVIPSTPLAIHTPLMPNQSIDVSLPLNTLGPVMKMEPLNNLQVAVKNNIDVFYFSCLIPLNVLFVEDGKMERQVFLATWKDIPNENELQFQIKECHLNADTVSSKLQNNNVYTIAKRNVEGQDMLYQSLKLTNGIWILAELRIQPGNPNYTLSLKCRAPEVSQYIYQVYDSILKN

[13] = cytosolic pH regulators acting via V-ATPase – S. cerevisiae, pHLuorin, HTS validation (AID 504600; in the data active = response above about 15%;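 note: plate controls were DMSO for no effect and reference compound for full effect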); conditions: V-ATPase proton transport, at 10 µM, stronger effect = higher value
[14] = system: anti-desmoglein-3 scFv antibody binding to human DSG3; experiment: blockers of pathogenic pemphigus antibody–desmoglein-3 binding – biochemical, validation compound set, bead-based, flow cytometry, pilot screen (AID 588368;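 active = binding below the plate cutoff, the plate median minus 3 SD, with a reading above zero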;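 note: signal is the median channel fluorescence of bead-bound GFP antibody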); conditions: Protein G beads, DSG3-Fc, scFv-GFP binding, at 10 µM, stronger effect = lower value
[15] = system: Botulinum neurotoxin type F light chain protease (Clostridium botulinum); experiment: Clostridium botulinum type F light chain protease inhibitors, microsphere substrate cleavage, validation (AID 588459); conditions: multiplex microsphere protease substrate cleavage assay, flow cytometry; at 10 µM; stronger effect = higher value
[16] = target: Botulinum neurotoxin type A (Clostridium botulinum) (UniProt P0DPI0); experiment: BoNT/A light chain protease inhibitors, biochemical, multiplex microsphere flow cytometry, validation set (AID 588460); conditions: at 10 µM, stronger effect = higher value
Chain of Botulinum neurotoxin type A (Clostridium botulinum) (P0DPI0 whole entry, looked up): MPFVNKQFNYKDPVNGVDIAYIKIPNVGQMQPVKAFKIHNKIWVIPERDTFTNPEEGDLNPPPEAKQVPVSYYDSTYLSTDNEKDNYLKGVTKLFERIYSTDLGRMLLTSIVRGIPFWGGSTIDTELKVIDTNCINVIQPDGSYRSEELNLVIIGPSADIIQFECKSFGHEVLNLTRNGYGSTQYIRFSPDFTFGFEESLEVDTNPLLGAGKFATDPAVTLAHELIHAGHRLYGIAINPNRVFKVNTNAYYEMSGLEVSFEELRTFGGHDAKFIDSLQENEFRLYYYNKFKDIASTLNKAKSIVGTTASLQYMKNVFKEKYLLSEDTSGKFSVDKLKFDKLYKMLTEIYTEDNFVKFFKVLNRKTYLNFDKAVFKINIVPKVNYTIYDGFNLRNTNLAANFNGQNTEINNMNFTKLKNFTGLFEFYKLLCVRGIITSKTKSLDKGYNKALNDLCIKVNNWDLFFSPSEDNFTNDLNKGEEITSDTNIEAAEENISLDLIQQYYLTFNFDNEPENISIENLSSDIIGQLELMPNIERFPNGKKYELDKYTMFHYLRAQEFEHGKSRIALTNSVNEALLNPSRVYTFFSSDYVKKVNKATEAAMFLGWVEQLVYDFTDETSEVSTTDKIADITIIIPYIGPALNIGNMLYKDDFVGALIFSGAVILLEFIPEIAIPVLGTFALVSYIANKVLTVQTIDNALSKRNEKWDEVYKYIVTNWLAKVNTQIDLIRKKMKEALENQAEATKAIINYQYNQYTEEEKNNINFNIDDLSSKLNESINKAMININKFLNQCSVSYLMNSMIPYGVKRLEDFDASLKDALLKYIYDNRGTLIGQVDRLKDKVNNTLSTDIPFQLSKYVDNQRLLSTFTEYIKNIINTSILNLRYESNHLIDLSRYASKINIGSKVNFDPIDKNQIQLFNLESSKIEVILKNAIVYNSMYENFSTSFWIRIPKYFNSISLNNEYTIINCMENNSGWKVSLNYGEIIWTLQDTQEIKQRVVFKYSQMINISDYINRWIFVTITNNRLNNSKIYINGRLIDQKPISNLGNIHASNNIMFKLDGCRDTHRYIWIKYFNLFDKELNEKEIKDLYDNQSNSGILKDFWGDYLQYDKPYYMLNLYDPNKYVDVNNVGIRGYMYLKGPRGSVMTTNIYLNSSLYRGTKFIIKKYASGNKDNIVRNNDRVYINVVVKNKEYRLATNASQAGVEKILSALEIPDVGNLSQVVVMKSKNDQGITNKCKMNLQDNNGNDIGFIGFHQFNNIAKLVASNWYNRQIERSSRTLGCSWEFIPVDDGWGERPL

[17] = target: Lethal factor (Bacillus anthracis) (UniProt P15917); experiment: Bacillus anthracis lethal factor inhibition, microsphere flow cytometry protease assay, validation at 10 µM (AID 588461); conditions: multiplex microsphere protease cleavage assay, stronger effect = higher value
Chain of Lethal factor (Bacillus anthracis) (P15917 whole entry, looked up): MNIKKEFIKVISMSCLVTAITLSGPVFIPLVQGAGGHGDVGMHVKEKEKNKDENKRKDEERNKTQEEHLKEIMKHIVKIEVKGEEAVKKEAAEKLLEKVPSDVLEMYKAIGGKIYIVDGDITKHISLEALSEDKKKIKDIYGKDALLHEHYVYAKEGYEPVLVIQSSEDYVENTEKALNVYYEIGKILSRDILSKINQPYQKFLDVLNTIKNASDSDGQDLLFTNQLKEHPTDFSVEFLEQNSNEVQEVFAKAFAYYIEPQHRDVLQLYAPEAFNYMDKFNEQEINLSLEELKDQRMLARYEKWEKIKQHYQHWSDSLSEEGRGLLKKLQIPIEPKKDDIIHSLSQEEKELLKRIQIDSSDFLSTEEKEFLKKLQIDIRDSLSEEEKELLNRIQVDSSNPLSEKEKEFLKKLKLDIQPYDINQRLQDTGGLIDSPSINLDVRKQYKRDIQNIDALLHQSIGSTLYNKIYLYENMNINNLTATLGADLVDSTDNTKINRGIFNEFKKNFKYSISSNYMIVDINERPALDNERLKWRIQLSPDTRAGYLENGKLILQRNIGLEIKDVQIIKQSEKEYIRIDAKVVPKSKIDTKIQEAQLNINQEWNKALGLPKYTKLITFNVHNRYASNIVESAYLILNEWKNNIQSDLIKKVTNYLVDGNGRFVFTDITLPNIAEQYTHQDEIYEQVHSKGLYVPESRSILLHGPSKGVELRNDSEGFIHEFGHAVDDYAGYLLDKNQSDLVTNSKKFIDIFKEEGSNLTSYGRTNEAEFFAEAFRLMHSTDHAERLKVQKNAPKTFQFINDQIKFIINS

[18] = Nile Red efflux blockade in pump-expressing yeast – validation compound set, multiplex, phenotypic, pilot screen (AID 588506;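 active = efflux inhibition above 0.42, the validation set average plus 4 SD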;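 note: Nile Red retained in cells so higher fluorescence means more efflux inhibition; 0 = negative control wells and 1 = enniatin B 25 µM full block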); conditions: S. cerevisiae pump-expressing triplex, Nile Red efflux flow cytometry; at 10 µM; stronger effect = higher value
[19] = target: ATP-binding cassette sub-family B member 6 (Homo sapiens) (UniProt Q9NP58); experiment: blockers of ABCB6-driven porphyrin uptake – K562-ABCB6 cells, flow cytometry, validation set, pilot screen (AID 588550;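 active = inhibition above the screen-wide mean plus 3 SD, about 51%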;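 note: 0% = DMSO wells and 100% = benzethonium chloride 70 µM positive control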); conditions: K562-ABCB6 porphyrin accumulation, 1 h, at 10 µM, stronger effect = higher value
[20] = AML differentiation inducers, ER-HoxA9 marrow cells – cell-based, GFP/MAC1 double positive, flow cytometry, validation set, primary screen (AID 588685;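 active = differentiation response of at least 50%, scaled between solvent and reference control, from cells with both markers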;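 note: compound exposure lasts four days before antibody staining and flow analysis; 0% = DMSO wells and 100% = 5 µM fulvestrant positive control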); conditions: stronger effect = higher value
[21] = measured here: daughter cell gate
[22] = measured here: mother cell gate
[23] = measured here: daughter cell gate response
[24] = measured here: mother cell gate response

CCN(CC)c1ccc(/C=C/[N+](=O)[O-])cc1
GFP response vs DMSO [1]: 99.5% (inactive)
GFP response vs DMSO [1, 21]: 101%
GFP response vs DMSO [1, 22]: 100%
GFP response relative to DMSO [2]: 130% (inactive)
GFP response relative to DMSO [2, 23]: 131%
GFP response relative to DMSO [2, 24]: 132%
GFP response, % of DMSO [3]: 104% (inactive)
GFP response, % of DMSO [3, 21]: 106%
GFP response, % of DMSO [3, 22]: 100%

Cc1ccc(/C=C2\C(=O)NC(=O)N(CC3CCCO3)C2=O)s1 (stereo not given)
GFP response vs DMSO [1]: 92.7% (inactive)
GFP response vs DMSO [1, 21]: 95.9%
GFP response vs DMSO [1, 22]: 94.8%
GFP response relative to DMSO [2]: 102% (inactive)
GFP response relative to DMSO [2, 23]: 102%
GFP response relative to DMSO [2, 24]: 104%
GFP response, % of DMSO [3]: 82.6% (inactive)
GFP response, % of DMSO [3, 21]: 86.2%
GFP response, % of DMSO [3, 22]: 79.5%

CCN1CC2(COC(=O)c3ccccc3N)CCC(OC)C34C5CC6C(OC)CC(O)(C5C6OC)C(O)(C(OC)C23)C14 (stereo not given)
percent of DMSO control GFP [4]: 91.1% (inactive)
GFP response vs DMSO [5]: 120% (inactive)
percent response of DMSO control [6]: 96.6% (inactive)
GFP response vs DMSO [7]: 86.4% (inactive)
double positive events [8]: 68.8%
vesicle binding response [8]: 247% (inactive)
inhibition [9]: 5.49% (inactive)
superoxide response (% of plate) [10]: 99.8% (inactive)
aptamer binding inhibition [11]: 2% (inactive)
inhibition [12]: 4.65% (inactive)
response [13]: 5.45% (inactive)
binding (% of control) [14]: 101% (inactive)
inhibition [15]: 1.9% (inactive)
inhibition [16]: 0.1% (inactive)
inhibition [17]: -9.8% (inactive)
efflux inhibition (fraction of control) [18]: -0.42 (inactive)
inhibition [19]: 8% (inactive)
differentiation response [20]: 9.83% (inactive)

O=C1NC(=O)N(c2ccccc2)C(=O)/C1=C\c1ccc([N+](=O)[O-])o1
GFP response vs DMSO [1]: 98.7% (inactive)
GFP response vs DMSO [1, 21]: 99.8%
GFP response vs DMSO [1, 22]: 98%
GFP response relative to DMSO [2]: 101% (inactive)
GFP response relative to DMSO [2, 23]: 101%
GFP response relative to DMSO [2, 24]: 102%
GFP response, % of DMSO [3]: 103% (inactive)
GFP response, % of DMSO [3, 21]: 105%
GFP response, % of DMSO [3, 22]: 104%

CCOC(=O)C(C)Oc1cc(C)cc2oc(=O)c3c(c12)CCCC3 (stereo not given)
percent of DMSO control GFP [4]: 95.2% (inactive)
GFP response vs DMSO [5]: 116% (inactive)
percent response of DMSO control [6]: 104% (inactive)
GFP response vs DMSO [7]: 74.8% (inactive)
double positive events [8]: 81.8%
inhibition [9]: 0.64% (inactive)
superoxide response (% of plate) [10]: 103% (inactive)
aptamer binding inhibition [11]: 5% (inactive)
inhibition [12]: -3.6% (inactive)
response [13]: -8.97% (inactive)
binding (% of control) [14]: 97.6% (inactive)
inhibition [15]: -0.4% (inactive)
inhibition [16]: -1.5% (inactive)
inhibition [17]: 0.6% (inactive)
efflux inhibition (fraction of control) [18]: -0.46 (inactive)
inhibition [19]: 12% (inactive)
differentiation response [20]: -9.01% (inactive)

O=c1[nH]c(=S)n(-c2ccccc2)c(O)c1/C=N/N1CCOCC1
GFP response vs DMSO [1]: 102% (inactive)
GFP response vs DMSO [1, 21]: 103%
GFP response vs DMSO [1, 22]: 102%
GFP response relative to DMSO [2]: 95.7% (inactive)
GFP response relative to DMSO [2, 23]: 97.5%
GFP response relative to DMSO [2, 24]: 96.2%
GFP response, % of DMSO [3]: 100% (inactive)
GFP response, % of DMSO [3, 21]: 103%
GFP response, % of DMSO [3, 22]: 99.3%

O=C(O)c1nn(Cc2ccc(Cl)cc2Cl)c2ccccc12
GFP response vs DMSO [1]: 101% (inactive)
GFP response vs DMSO [1, 21]: 98.7%
GFP response vs DMSO [1, 22]: 104%
GFP response relative to DMSO [2]: 103% (inactive)
GFP response relative to DMSO [2, 23]: 100%
GFP response relative to DMSO [2, 24]: 102%
GFP response, % of DMSO [3]: 93.9% (inactive)
GFP response, % of DMSO [3, 21]: 91.5%
GFP response, % of DMSO [3, 22]: 94.4%
